Screening results: PubChem BioAssay, National Center for Advancing Translational Sciences (NCATS)
IP6K1 inhibitor = inhibitors of human IP6K1. activity change, % (series mostly up to about 58 µM). IP6K1 kinase, ADP-Glo luminescence, 2 h; stronger effect = lower value. Q92551. actives 0.81% (n = 140,000). AID 1645851; in the data active means activity change below about -25%; further: on the % scale 0 is the no-effect control and ±100 the full control effect
Target sequence (Q92551 whole entry, looked up): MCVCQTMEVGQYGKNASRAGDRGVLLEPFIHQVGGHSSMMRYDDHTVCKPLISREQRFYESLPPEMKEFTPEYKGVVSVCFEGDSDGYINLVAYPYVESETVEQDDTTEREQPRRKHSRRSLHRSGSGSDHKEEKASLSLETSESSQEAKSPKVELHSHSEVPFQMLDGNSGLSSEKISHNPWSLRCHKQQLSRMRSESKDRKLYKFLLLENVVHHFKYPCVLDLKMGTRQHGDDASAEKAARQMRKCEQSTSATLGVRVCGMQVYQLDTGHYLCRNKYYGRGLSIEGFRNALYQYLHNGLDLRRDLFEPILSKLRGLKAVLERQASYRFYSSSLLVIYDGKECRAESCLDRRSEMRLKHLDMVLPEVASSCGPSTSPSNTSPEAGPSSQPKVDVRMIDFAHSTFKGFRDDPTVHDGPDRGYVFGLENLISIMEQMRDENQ
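ADP-Glo luminescence measures ADP made by human IP6K1 during a 2 h RT reaction with ATP/IP6 (mix at 1.3 mM/130 uM); top library doses 57.5 and 19.1 uM final.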
KDM5B inhibitor = blocks human KDM5B histone demethylase activity; actives 2.6% (n = 220,000); Potency, µM (series often up to 57.7 µM), hits mostly inhibitors; AID 1347165; KDM5B demethylase, FDH-coupled NADH fluorescence (FDH is formaldehyde dehydrogenase); further: potency means the concentration at half of the fitted maximal effect; 0% is about no effect; nearly all actives have a fitted effect of over 70% in size
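Inhibition is measured as reduced NADH fluorescence generation from FDH coupling to formaldehyde release. Truncated KDM5BΔAP at 200 nM final acts on H3K4me3 peptide (12.5 µM in substrate mix) in pH 7.5 HEPES buffer with Tween-20, 30 min, room temperature.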
An asterisk follows results filed as active; i = inactive; u = inconclusive; x = not tested or not shown. Sampled rows, rich in hits. Any-hit rate of the full collection: about 2.8%.

SMILES | IP6K1 inhibitor | KDM5B inhibitor
OC1CCC(NCc2ccc(-c3cnc4c(OCc5ccccc5)nccn34)cc2)CC1 (configuration not stated) | -15 | 28µM*
COC(=O)c1ccccc1NC(=O)N1CCC[C@@H](O)[C@H](NC(=O)c2ccc(OCc3ccccc3)cc2)C1 | 3 | 25µM*
O=C(NCc1ccccc1)c1nc2cccnc2n(CCc2ccccc2)c1=O | -22 | x
COc1nccnc1NC1CCN(C(=O)c2ccc3nc[nH]c3c2)CC1 | -5 | 28µM*
CC(C)CNC(=O)c1ccc2c(c1)NC(C)(COc1ccc3[nH]ccc3c1)CO2 (configuration not stated) | -4 | 32µM*
COc1ccccc1-c1nc2nccc(-c3cccnc3)n2n1 | -11 | i
COC(=O)N1CCC(C(=O)N2CCC(c3nc4ncccc4[nH]3)CC2)C1 (configuration not stated) | -7 | x
CCc1cccc(NC(=O)c2ccc(Cn3ccn4nc5c(c4c3=O)CCCC5)cc2)c1 | 5 | u
COc1ccc(-c2nc3cc(C)ccc3cc2CN2CCN(C(C)=O)CC2)cc1 | 0 | i
Cc1nc2cnccn2c1C(=O)NC1CCCCCC1 | 3 | x
CS(=O)(=O)c1ccc(CN2C[C@H](O)C[C@H]2c2nc(-c3cnccn3)no2)cc1 | 2 | 35µM*
O=C(C1CCCC1)N1CCCC2(CNc3ncccc3[S+](=O)([O-])N2)C1 (configuration not stated) | 9 | x
O=C(Nc1cccc(C(F)(F)F)c1)c1nc2c(o1)CCN(Cc1cccs1)CC2 | 11 | 32µM*
Cn1cnc2c(=O)oc3ccc(S(=O)(=O)N4CCN(c5ccccc5)CC4)cc3c21 | 37 | i
O=C(c1ccc(Cl)cc1)N1CC2(CCCN2C2COC2)Cc2ccccc21 (configuration not stated) | 0 | 89µM*
CC1(COc2ccc3[nH]ccc3c2)COc2ccc(C(=O)N3CCOCC3)cc2N1 (configuration not stated) | -2 | i
O[C@H]1[C@H](NCc2cccc(C(F)(F)F)c2)[C@@H](c2ccc(N3CCOCC3)nc2)C[C@H]1O | -7 | 32µM*
CSc1ccc(CNC(=O)c2cc3c(=O)[nH]c(C)cn3n2)cc1 | -14 | i
Cc1ccoc1C(=O)N[C@@H]1CN(c2ncccn2)C[C@H]1CO | 5 | 25µM*
Cc1cnc(C)c(-c2cc(O)c3c(c2)CN(C(=O)c2ccncn2)CCO3)n1 | 22 | 25µM*
Cc1cccc(-c2nc(CN3CCC(c4nc(-c5cccn5C)no4)C3)no2)c1 (configuration not stated) | 21 | x
CCc1cccc(CC)c1N(COC)C(=O)Cn1cnc2ccccc21 | x | i
O=C(CN1CCC(c2ccccc2)CC1)c1c[nH]c2ccccc12 | x | i
CC(C)(C)c1ccc(C(=O)NCC(c2cccs2)N2CCCC2)cc1 (configuration not stated) | x | i
O=C1c2cc(N3CCOCC3)nc(-c3cnc4[nH]ccc4c3)c2CN1CC(F)(F)F | 21 | 32µM*
SMILES | IP6K1 inhibitor | KDM5B inhibitor
COCCNc1ncc(-c2cccc(O)c2)c2c1OCC2 | -7 | u
O=C(CN1Cc2nc(-c3cc4ccccc4o3)ccc2OCC1=O)N1CCCC1 | -7 | 28µM*
O=C(NCc1ccc(Cl)cc1)c1ccc2nnc(-c3ccc(Cl)cc3Cl)n2c1 | 2 | x
O=C1C(c2c(O)[nH]c3ccccc23)=Nc2ccccc21 | -16 | x
CCc1cccc(NC(=O)C2CCN(C(=O)c3nnn4c3COC(c3ccc(C)cc3)C4)CC2)c1 (configuration not stated) | -10 | i
O=C(NC1CCCN(c2ccc3nnc(-c4ccccc4)n3n2)C1)c1cccnc1 (configuration not stated) | -5 | x
Cc1nnc2n1CCC(NC(=O)c1ccc3cc[nH]c3c1)CC2 (configuration not stated) | 4 | 28µM*
COc1ccc(NC(=O)C2CCc3nnc(CN[S+](C)(=O)[O-])n32)cc1 (configuration not stated) | -6 | x
COc1cccc(CNC(=O)c2ccc3oc(-c4cccnc4)nc3c2)c1 | 12 | x
CCn1c2c(c(=O)n1-c1ccccc1)CCN(C(=O)CCc1cccnc1)C2 | 12 | i
CCCOc1c(Cl)cc(C(=O)NCC2CCCO2)cc1OCC (configuration not stated) | x | i
COc1ccccc1-c1cc2c(nc1-c1ccccc1)nc(C(=O)NCCN(C)C)n2C | 6 | 32µM*
Cc1ccc(-c2ccc(=O)n(CC(=O)NCCc3ccccc3)n2)cc1 | 4 | u
CC(C)NC(=O)c1cn2cc(-c3ccc(C(F)(F)F)cc3)sc2n1 | 1 | x
Cn1cccc1CN1CCC(N2CCOCC2=O)CC1 | -6 | u
CCO[C@H]1CN(C(=O)CCc2ccc(-c3ccc(Cl)cc3)[nH]2)C[C@@H]1O | -1 | 28µM*
Cc1ccc(-c2ccc3nnc(CNC(=O)C4CCCCC4)n3n2)cc1 | 48 | u
O=C(c1cc2ccccc2[nH]1)N1CCC2(CC1)CN(c1ncccn1)CC2CO (configuration not stated) | 0 | u
COc1ccc(OC)c(CN2CCNc3cnc(OCc4cccnc4)cc3C2)c1 | -6 | 40µM*
CCn1nccc1C(=O)N1CCC(N2C(=O)[C@H](OC)[C@@H]2c2ccncc2)CC1 | 4 | i
O=C(NCCc1ccc(Cl)cc1)c1ccc2nnc(CC3CC3)n2c1 | 3 | x
Cc1ccc(CCNC(=O)c2cc3c(N4CCCC4)nc(C)cn3n2)cc1 | -7 | i
COc1ncccc1-c1ccc2ncn(Cc3ccccn3)c(=O)c2n1 | 19 | 35µM*
CC(=O)N1CCC(Nc2cc(-c3ccc(Cl)cc3)nc3c(C)noc23)CC1 | -10 | i
Cc1nn(-c2ccccc2)c2c1C(C)N(C1CCCN(C(=O)C3CCCC3)C1)C2=O (configuration not stated) | 22 | x
SMILES | IP6K1 inhibitor | KDM5B inhibitor
CSc1ncccc1C(=O)NC(C)C(=O)N1CCN(c2ccccn2)CC1 (configuration not stated) | 13 | u
CS(=O)(=O)c1ncc(N(Cc2ccco2)Cc2ccco2)c(C(=O)Nc2ccccc2Br)n1 | -20 | i
CNc1nc2c(s1)C(c1ccc(F)c(F)c1)CC(=O)N2 (configuration not stated) | -37* | 32µM*
O=C(NCc1cccc(F)c1)c1ccc2nccn2c1 | 12 | x
Cc1nn(-c2ccccc2)c2c1C(C(C)C)N(C1CCN(C(=O)C3CCCC3)C1)C2=O (configuration not stated) | 34 | x
CCCN1CCCC2(CCN(c3cc(C)c4cccc(OC)c4n3)C2)C1=O (configuration not stated) | -10 | 28µM*
